Unmarked numbers belong to inactive results. For some assays here: Entries with a potency or affinity are not part of this list. The source made the active and inactive calls. Unless noted, how the calls were made is not given here.

Assay [1] can be described thus: antimalarial activity against Dd2 strain (AID 2302;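 active means growth inhibition above 50% at the single 2 µM test dose, taken to imply half-maximal potency below 2 µM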;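 further: 0% = DMSO untreated growth and 100% = chloroquine plus artemisinin killed control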). The note with it: P. falciparum Dd2 in RBCs, LDH growth readout, 72 h; at 2 µM; stronger effect = higher value.
A short description of assay [2]: human hepatoma cell viability loss – ATP luminescence, cytotoxicity control for P. falciparum antimalarial project, primary screen (AID 2303;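 active means inhibition above 50%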;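 further: 0% = DMSO wells and 100% = digitonin-killed cells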). The conditions noted are these: HepG2 viability, 24-48 h, at 10 µM, stronger effect = higher value.
For assay [3], the target named is L-lactate dehydrogenase (Plasmodium falciparum (isolate CDC / Honduras)) (UniProt Q27743). Description: PfLDH activity inhibition – cell lysate, 3D7 strain, counter-screen for P. falciparum growth inhibition project (AID 2304).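 Further: 0% = vehicle and 100% = reference inhibitor.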 The conditions noted are these: P. falciparum 3D7 crude extract, LDH APAD/NBT absorbance; at 2 µM; stronger effect = higher value.
Assay [4] can be described thus: inhibition of 3D7 malaria parasite growth – strain 3D7 (AID 2306).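 Further: 0% = DMSO wells and 100% = chloroquine plus artemisinin control wells.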 The note with it: P. falciparum 3D7 erythrocytic growth, LDH absorbance, 72 h; at 2 µM; stronger effect = higher value.
Assay [5] has as its target Calcium-dependent protein kinase 1 (Plasmodium falciparum (isolate 3D7)) (UniProt P62344). In words: PfCDPK1 kinase inhibitors, biochemical, TCAMS library (AID 1159585; cut-off not given, nearly all actives have IC50 up to about 0.98 µM;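 further: inhibitors leave more ATP so luminescence rises with inhibition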). The note with it: recombinant PfCDPK1, Kinase-Glo ATP depletion luminescence.
The target of assay [6] is Plasmodium falciparum protein kinase 6 (PK6, PF3D7_1337100) (UniProt Q8IDW1). In words: PfPK6 kinase inhibitors, biochemical, TCAMS library (AID 1159586). The conditions noted are these: recombinant PfPK6, Kinase-Glo ATP depletion luminescence.
The target in assay [7] is Protein kinase 7 (PK7), Plasmodium falciparum 3D7 (PF3D7_0213400) (UniProt Q7YTF7). In words: inhibition of Plasmodium PK7 catalytic activity – biochemical, TCAMS antimalarial set, Kinase-Glo luminescence (AID 1159587). The note with it: recombinant PfPK7, Kinase-Glo ATP depletion luminescence. A general note: In Kinase-Glo more light means more ATP remaining.
Assay [8] has as its target Calcium-dependent protein kinase 4 (Plasmodium falciparum (isolate 3D7)) (UniProt Q8IBS5). Description: PfCDPK4 kinase inhibitors, biochemical, TCAMS library (AID 1159588; cut-off not given, nearly all actives have IC50 up to about 0.91 µM). The note with it: recombinant PfCDPK4, Kinase-Glo ATP depletion luminescence.

Calcium-dependent protein kinase 4 (Plasmodium falciparum (isolate 3D7)), sequence (Q8IBS5 whole entry, looked up): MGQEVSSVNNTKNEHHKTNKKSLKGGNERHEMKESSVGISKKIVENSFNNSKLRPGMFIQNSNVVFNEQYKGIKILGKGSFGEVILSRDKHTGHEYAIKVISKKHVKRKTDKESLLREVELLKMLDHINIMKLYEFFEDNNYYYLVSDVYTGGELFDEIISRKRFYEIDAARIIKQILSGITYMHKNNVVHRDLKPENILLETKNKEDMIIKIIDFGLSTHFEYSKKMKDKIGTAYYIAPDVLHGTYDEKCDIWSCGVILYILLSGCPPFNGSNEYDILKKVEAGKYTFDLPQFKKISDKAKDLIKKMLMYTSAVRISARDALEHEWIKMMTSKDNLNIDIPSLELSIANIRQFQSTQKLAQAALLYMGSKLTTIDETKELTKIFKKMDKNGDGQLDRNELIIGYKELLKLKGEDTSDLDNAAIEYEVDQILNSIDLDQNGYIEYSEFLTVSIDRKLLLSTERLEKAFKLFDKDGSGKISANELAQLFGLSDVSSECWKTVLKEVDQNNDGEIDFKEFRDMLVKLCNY
Protein kinase 7 (PK7), Plasmodium falciparum 3D7 (PF3D7_0213400), sequence (Q7YTF7 1-343): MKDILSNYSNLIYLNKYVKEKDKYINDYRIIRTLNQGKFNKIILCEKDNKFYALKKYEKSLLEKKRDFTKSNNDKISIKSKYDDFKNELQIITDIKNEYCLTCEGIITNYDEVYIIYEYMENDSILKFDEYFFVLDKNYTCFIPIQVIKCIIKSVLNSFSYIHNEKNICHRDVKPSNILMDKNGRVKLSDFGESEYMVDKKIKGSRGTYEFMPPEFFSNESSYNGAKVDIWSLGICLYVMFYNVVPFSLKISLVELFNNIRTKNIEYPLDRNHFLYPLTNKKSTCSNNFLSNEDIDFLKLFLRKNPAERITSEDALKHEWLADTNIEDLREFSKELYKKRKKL
Plasmodium falciparum protein kinase 6 (PK6, PF3D7_1337100), sequence (Q8IDW1 1-305): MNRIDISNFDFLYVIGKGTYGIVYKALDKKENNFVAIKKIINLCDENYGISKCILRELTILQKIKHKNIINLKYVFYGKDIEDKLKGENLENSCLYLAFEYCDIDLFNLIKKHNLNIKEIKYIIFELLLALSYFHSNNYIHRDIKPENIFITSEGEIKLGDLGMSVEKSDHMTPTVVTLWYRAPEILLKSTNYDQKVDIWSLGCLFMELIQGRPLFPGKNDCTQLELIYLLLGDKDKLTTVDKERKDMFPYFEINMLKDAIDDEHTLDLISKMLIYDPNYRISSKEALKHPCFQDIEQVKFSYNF
Calcium-dependent protein kinase 1 (Plasmodium falciparum (isolate 3D7)), sequence (P62344 whole entry, looked up): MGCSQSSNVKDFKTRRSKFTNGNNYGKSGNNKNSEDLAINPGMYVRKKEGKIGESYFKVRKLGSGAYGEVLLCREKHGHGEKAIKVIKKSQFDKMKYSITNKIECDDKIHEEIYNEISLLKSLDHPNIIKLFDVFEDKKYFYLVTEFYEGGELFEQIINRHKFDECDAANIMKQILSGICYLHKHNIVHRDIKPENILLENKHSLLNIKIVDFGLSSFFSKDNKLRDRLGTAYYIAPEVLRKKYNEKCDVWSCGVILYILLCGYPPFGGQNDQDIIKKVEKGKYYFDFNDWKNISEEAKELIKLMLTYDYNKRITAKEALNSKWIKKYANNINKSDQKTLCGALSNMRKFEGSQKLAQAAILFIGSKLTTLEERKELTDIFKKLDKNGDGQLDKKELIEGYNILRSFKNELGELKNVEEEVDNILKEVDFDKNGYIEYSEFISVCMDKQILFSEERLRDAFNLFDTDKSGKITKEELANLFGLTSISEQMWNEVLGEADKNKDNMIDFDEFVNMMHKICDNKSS
L-lactate dehydrogenase (Plasmodium falciparum (isolate CDC / Honduras)), sequence (Q27743 whole entry, looked up): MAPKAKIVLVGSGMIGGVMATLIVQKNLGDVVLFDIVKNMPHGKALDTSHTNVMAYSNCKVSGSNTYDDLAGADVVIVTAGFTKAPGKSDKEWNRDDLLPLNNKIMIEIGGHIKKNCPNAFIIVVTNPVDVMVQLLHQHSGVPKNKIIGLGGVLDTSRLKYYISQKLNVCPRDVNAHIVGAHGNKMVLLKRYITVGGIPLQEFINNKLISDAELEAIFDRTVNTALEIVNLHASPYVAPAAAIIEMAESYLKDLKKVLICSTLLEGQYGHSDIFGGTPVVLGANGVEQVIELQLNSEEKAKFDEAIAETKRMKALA

As to `CCc1c(C)nc(-n2nc(C)cc2NC(=O)C2c3ccccc3Oc3ccccc32)[nH]c1=O`, the growth inhibition was 80% (active) in assay [1] and 89% (active) in assay [4]. Moreover, the inhibition is 37% in assay [2] and 1% in assay [3]. Besides, the result in assay [5], in assay [6], in assay [7] and in assay [8] was inactive.
As to `CCCCCCc1ncc(-c2cc3cc(O)c(-c4ccccc4)cc3oc2=O)s1`, the growth inhibition is 63% (active) in assay [1] and 90% (active) in assay [4]. In addition, the inhibition was 4% in assay [2] and -8% in assay [3]. The result in assay [5], in assay [6], in assay [7] and in assay [8] was inactive.
With `CC(=O)N1N=C(c2cccs2)Sc2c1nc(-c1ccc(Cl)cc1)n2C(C)=O`, the growth inhibition in assay [1] was 93% (active); in assay [4], 99% (active). Moreover, the inhibition in assay [2] was 3%; in assay [3], 0%. The outcome in assay [5], in assay [6], in assay [7] and in assay [8] was inactive.
As to `COc1ccc2nccc(N(C)CC3(O)CCN(CCc4ccc5c(c4)OCCO5)CC3)c2n1`, the growth inhibition was 96% (active) in assay [1] and 100% (active) in assay [4]. Moreover, the inhibition was 15% in assay [2] and -3% in assay [3]. In addition, the result in assay [5], in assay [6], in assay [7] and in assay [8] was inactive.
As for `NC(=O)c1cccc(C(=O)Nc2cccc(-c3csc(-c4nc5ccccc5[nH]4)c3)c2)c1`, the growth inhibition in assay [1] was 92% (active); in assay [4], 101% (active). The values for the inhibition in assay [2] and in assay [3] were 16% and 0%, respectively. In addition, the outcome in assay [5], in assay [6], in assay [7] and in assay [8] was inactive.
Turning to `CCc1cc(Cc2cnc(N)nc2N)cc(CC)c1OC`, the values for the growth inhibition in assay [1] and in assay [4] were 12% and 90% (active), respectively. Further, the inhibition was 3% in assay [2] and 8% in assay [3]. Further, the result in assay [5], in assay [6], in assay [7] and in assay [8] was inactive.
In the case of `CCc1cccc(OCC2CCCN(c3ccc(C(=O)NC4CC4)cn3)C2)c1` (configuration not stated), the growth inhibition in assay [1] is 73% (active); in assay [4], 94% (active). The inhibition in assay [2] is -1%; in assay [3], 5%. Besides, the outcome in assay [5], in assay [6], in assay [7] and in assay [8] was inactive.
As for `Cc1cc2nc(-c3ccc(C(=O)NC4CCN(Cc5ccccc5)CC4)cc3)[nH]c2cc1C`, the growth inhibition in assay [1] is 99% (active); in assay [4], 93% (active). Besides, the figures for the inhibition in assay [2] and in assay [3] were -6% and -5%, respectively. Also, the outcome in assay [5], in assay [6], in assay [7] and in assay [8] was inactive.
For `O=C(Nc1cccc(CN2CCCN(Cc3ccc(O)cc3)CC2)c1)c1ccc2ccccc2n1`, the growth inhibition in assay [1] was 22%; in assay [4], 90% (active). In addition, the inhibition in assay [2] was 13%; in assay [3], -1%. Further, the result in assay [5], in assay [6], in assay [7] and in assay [8] was inactive.
Take `CC(=O)N(Cc1nc(-c2cc(C(F)(F)F)cc(C(F)(F)F)c2)cs1)c1c(C)cccc1C`: the growth inhibition is 99% (active) in assay [1] and 100% (active) in assay [4]. In addition, the inhibition in assay [2] is -2%; in assay [3], 1%. In addition, the outcome in assay [5], in assay [6], in assay [7] and in assay [8] was inactive.
Take `COc1cc(Cc2cnc(N)nc2N)cc(OC(C)C)c1OC`: the results for the growth inhibition in assay [1] and in assay [4] were 15% and 91% (active), respectively. The inhibition is 10% in assay [2] and 0% in assay [3]. The result in assay [5], in assay [6], in assay [7] and in assay [8] was inactive.
Turning to `O=C(/C=C/c1cc(C(F)(F)F)ccc1F)NCCCCCN1CCC(c2c[nH]c3ccccc23)CC1`, the growth inhibition in assay [1] was 4%; in assay [4], 88% (active). Besides, the inhibition is 39% in assay [2] and -1% in assay [3]. In addition, the outcome in assay [5], in assay [6], in assay [7] and in assay [8] was inactive.
With `CC[C@H](NC(=O)c1c(CN2CCC(N3CCCCC3)CC2)c(-c2ccccc2)nc2c(Cl)c(O)ccc12)c1ccccc1`, the growth inhibition in assay [1] was 66% (active); in assay [4], 101% (active). Also, the inhibition in assay [2] was -1%; in assay [3] it was -3%. Also, the result in assay [5], in assay [6], in assay [7] and in assay [8] was inactive.
For the compound `COc1ccc2ncc(C)c(CCN3CCC(NCc4ccc5c(n4)NC(=O)CS5)CC3)c2c1`, the growth inhibition in assay [1] is 53% (active); in assay [4], 100% (active). Also, the inhibition in assay [2] was 14%; in assay [3] it was -4%. In addition, the outcome in assay [5], in assay [6], in assay [7] and in assay [8] was inactive.
Take `CCOC(=O)C1=C(C)N=c2sc(=Cc3cc(Cl)ccc3O)c(=O)n2C1c1ccc2c(c1)OCO2` (configuration not stated): the growth inhibition is 91% (active) in assay [1] and 96% (active) in assay [4]. In addition, the inhibition in assay [2] was -2%; in assay [3] it was -1%. Also, the outcome in assay [5], in assay [6], in assay [7] and in assay [8] was inactive.
In the case of `Cc1cc(N[C@@H](C)C(=O)Nc2ccccc2)nc(NCCc2ccc(F)cc2)n1`, the growth inhibition was 43% in assay [1] and 100% (active) in assay [4]. The inhibition in assay [2] is 33%; in assay [3], -2%. Besides, the outcome in assay [5], in assay [6], in assay [7] and in assay [8] was inactive.
`CN1CCN(Cc2ccc(-c3ccc4c(Nc5cc(O)c(F)cc5Cl)ccnc4c3)o2)CC1`: the growth inhibition is 99% (active) in assay [1] and 101% (active) in assay [4]. Besides, the inhibition was 27% in assay [2] and 3% in assay [3]. Further, the result in assay [5], in assay [6], in assay [7] and in assay [8] was inactive.
On to `CN(C)CCCn1c(C(=O)OC(c2ccccc2)c2ccccc2)cc2cc(OCc3ccccc3)ccc21`, for which the results for the growth inhibition in assay [1] and in assay [4] were 85% (active) and 82% (active), respectively. The figures for the inhibition in assay [2] and in assay [3] were 12% and 0%, respectively. In addition, the outcome in assay [5], in assay [6], in assay [7] and in assay [8] was inactive.
Consider `CCN(CC)CCN(Cc1ccc(-c2ccc(C(F)(F)F)cc2)cc1)C(=O)Cn1c(CCc2cc(F)c(F)cc2F)nc(=O)c2ccccc21`, for which the figures for the growth inhibition in assay [1] and in assay [4] were 50% (active) and 99% (active), respectively. Moreover, the inhibition in assay [2] is 39%; in assay [3] it was -4%. Also, the result in assay [5], in assay [6], in assay [7] and in assay [8] was inactive.

In general, inhibition refers to the change of the read-out against control, counted positive when it falls.

(Values after PubChem BioAssay.)
